# Molecular target: Catechol O-methyltransferase (Homo sapiens) (UniProt P21964)
# Experiment: Confirmatory Screen for Target Class Profiling of Small Molecule Inhibitors of Methyltransferases (AID 1745852); as to activity change, negative = inhibition: % is scaled to controls: 0 for no effect and ±100 for the full control effect
# Settings: MTase-Glo luminescence, SAH detection, recombinant enzyme; measured here: COMT max response; stronger effect = lower value
# Sequence of Catechol O-methyltransferase (Homo sapiens) (P21964 whole entry, looked up): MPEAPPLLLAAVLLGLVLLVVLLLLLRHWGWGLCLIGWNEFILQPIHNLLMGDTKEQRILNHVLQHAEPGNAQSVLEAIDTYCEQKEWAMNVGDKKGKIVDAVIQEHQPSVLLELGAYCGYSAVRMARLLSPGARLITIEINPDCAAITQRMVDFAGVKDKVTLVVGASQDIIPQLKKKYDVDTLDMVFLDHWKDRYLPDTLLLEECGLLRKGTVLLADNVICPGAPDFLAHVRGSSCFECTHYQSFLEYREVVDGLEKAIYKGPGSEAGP
row,Structure (SMILES),activity
1,CCN1C(=O)c2ccccc2C1Nc1ccc(OCCN2CCCCC2)cc1 (stereo not given),-0.796%
2,CC(C)N(CCC(=O)c1ccc2ccccc2c1)Cc1ccccc1,3.44%
3,C=CC[N+]1([C@H]2C[C@H]3[C@@H]4CC[C@H]5C[C@H](OC(C)=O)[C@@H](N6CCCCC6)C[C@]5(C)[C@H]4CC[C@]3(C)[C@H]2OC(=O)CC)CCCCC1,-2.74%
4,O=C1NC2CCCCN2C12CCN(CCCN1c3ccccc3CCc3ccc(Cl)cc31)CC2 (stereo not given),-2.76%
5,Nc1c(NC/C=C\COc2cc(CN3CCCCC3)ccn2)c(=O)c1=O,-6.1%

# Molecular target: Guanidinoacetate N-methyltransferase (Homo sapiens) (UniProt Q14353)
# Experiment: as above
# Settings: MTase-Glo luminescence, SAH detection, recombinant enzyme; at 57.3 µM (top of the series)
row,Structure (SMILES),"activity change, negative = inhibition"
1,CCN1C(=O)c2ccccc2C1Nc1ccc(OCCN2CCCCC2)cc1 (stereo not given),1.78%
2,CC(C)N(CCC(=O)c1ccc2ccccc2c1)Cc1ccccc1,9.33%
3,C=CC[N+]1([C@H]2C[C@H]3[C@@H]4CC[C@H]5C[C@H](OC(C)=O)[C@@H](N6CCCCC6)C[C@]5(C)[C@H]4CC[C@]3(C)[C@H]2OC(=O)CC)CCCCC1,0%
4,O=C1NC2CCCCN2C12CCN(CCCN1c3ccccc3CCc3ccc(Cl)cc31)CC2 (stereo not given),1.64%
5,Nc1c(NC/C=C\COc2cc(CN3CCCCC3)ccn2)c(=O)c1=O,2.26%

# Molecular target: Nicotinamide N-methyltransferase (Homo sapiens) (UniProt P40261)
# Sequence (P40261 whole entry, looked up): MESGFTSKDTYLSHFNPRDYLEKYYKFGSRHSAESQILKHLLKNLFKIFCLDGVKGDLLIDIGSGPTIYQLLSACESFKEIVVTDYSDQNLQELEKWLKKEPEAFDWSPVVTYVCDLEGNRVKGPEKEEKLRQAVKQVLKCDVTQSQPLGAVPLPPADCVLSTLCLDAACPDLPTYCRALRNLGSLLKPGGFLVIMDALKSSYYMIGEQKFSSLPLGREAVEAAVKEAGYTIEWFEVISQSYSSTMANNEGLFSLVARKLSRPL
# Experiment: as above
# Settings: MTase-Glo luminescence, SAH detection, recombinant enzyme; measured here: NNMT max response; stronger effect = lower value
row,Structure (SMILES),activity
1,CCN1C(=O)c2ccccc2C1Nc1ccc(OCCN2CCCCC2)cc1 (stereo not given),1.49%
2,CC(C)N(CCC(=O)c1ccc2ccccc2c1)Cc1ccccc1,-17.4%
3,C=CC[N+]1([C@H]2C[C@H]3[C@@H]4CC[C@H]5C[C@H](OC(C)=O)[C@@H](N6CCCCC6)C[C@]5(C)[C@H]4CC[C@]3(C)[C@H]2OC(=O)CC)CCCCC1,-7.38%
4,O=C1NC2CCCCN2C12CCN(CCCN1c3ccccc3CCc3ccc(Cl)cc31)CC2 (stereo not given),-29.7%
5,Nc1c(NC/C=C\COc2cc(CN3CCCCC3)ccn2)c(=O)c1=O,-13.9%

# Molecular target: Phenylethanolamine N-methyltransferase (Homo sapiens) (UniProt P11086)
# Sequence (P11086 whole entry, looked up): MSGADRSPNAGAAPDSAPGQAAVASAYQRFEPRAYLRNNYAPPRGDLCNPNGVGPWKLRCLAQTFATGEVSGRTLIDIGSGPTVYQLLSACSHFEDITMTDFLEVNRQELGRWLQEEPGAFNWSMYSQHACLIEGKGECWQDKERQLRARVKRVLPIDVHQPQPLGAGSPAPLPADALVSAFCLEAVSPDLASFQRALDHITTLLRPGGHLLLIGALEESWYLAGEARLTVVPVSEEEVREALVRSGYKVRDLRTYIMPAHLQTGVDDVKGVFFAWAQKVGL
# Experiment: as above
# Settings: MTase-Glo luminescence, SAH detection, recombinant enzyme; measured here: PNMT max response; stronger effect = lower value
row,Structure (SMILES),activity
1,CCN1C(=O)c2ccccc2C1Nc1ccc(OCCN2CCCCC2)cc1 (stereo not given),0.197%
2,CC(C)N(CCC(=O)c1ccc2ccccc2c1)Cc1ccccc1,4.13%
3,C=CC[N+]1([C@H]2C[C@H]3[C@@H]4CC[C@H]5C[C@H](OC(C)=O)[C@@H](N6CCCCC6)C[C@]5(C)[C@H]4CC[C@]3(C)[C@H]2OC(=O)CC)CCCCC1,-11.5%
4,O=C1NC2CCCCN2C12CCN(CCCN1c3ccccc3CCc3ccc(Cl)cc31)CC2 (stereo not given),-1.01%
5,Nc1c(NC/C=C\COc2cc(CN3CCCCC3)ccn2)c(=O)c1=O,-8.61%

# Source: PubChem BioAssay (NCATS)
